High-throughput results deposited in PubChem BioAssay by University of Kansas High Throughput Screening Laboratory.
Only a selection was taken, and hits are over-represented in it overall.
Pf apPOL block: Pf-apPOL DNA polymerase inhibition. Recombinant Pf-apPOL, molecular beacon fluorescence, 1.5 h. inhibition, % at 10 µM. 210,000 compounds, 0.25% hits
mHTT CaM bind: disrupts binding of mutant huntingtin to calmodulin. P42858. AlphaScreen His-mHTT/GST-CaM binding, luminescence. inhibition, % at 15 µM. 190,000 compounds, 3.6% hits. AID 1671202
Of the large screens only hits and unclear results are named; the others gave an inactive call; ! = not active in a repeat. Rule as the data show it: active = inhibition above about 50%; inactive = the rest.

Cc1cccc(NC(=O)NCc2ccc3c(c2)cc(C)n3C)c1	mHTT CaM bind 50.3
CCN(CC)Cc1c(O)ccc2c1OC(=Cc1ccc(C)cc1)C2=O	none
CC(=O)Nc1ccc(S(=O)(=O)NC2=NCN(c3ccc(Cl)cc3)CN2)cc1	none
O=C(Nc1ccccc1F)c1cnc(-c2ccccc2)nc1-c1ccncc1	none
O=C(Nc1ccccc1Cl)c1cc(S(=O)(=O)N2CCc3ccccc32)ccc1F	none
Cc1cc(OCC(=O)N2N=C(c3ccccc3)CC2(O)C(F)(F)F)ccc1Cl (centres undefined)	mHTT CaM bind 100.0
COc1ccc(NC(=O)C2CC(=O)N(C)C(=Nc3ccc(Cl)c(C(F)(F)F)c3)S2)cc1 (centres undefined)	none
O=C(Cc1csc(NC(=O)C2CC2)n1)Nc1ccc(Cl)c(Cl)c1	none
C[C@H](c1ccccc1)N1C[C@H](COCc2ccccc2)Oc2cc(N3CC[C@@H](O)C3)ccc2S1(=O)=O	mHTT CaM bind 53.6
CCOc1cccc2cc(C(=O)Nc3nccs3)c(=Nc3cccc(Br)c3)oc12	none
CCC(NS(=O)(=O)c1ccc(Cl)c([N+](=O)[O-])c1)C12CC3CC(CC(C3)C1)C2 (centres undefined)	mHTT CaM bind 99
O=C1CC(c2cccs2)CC(O)=C1C=NCCN1CCNCC1 (centres undefined)	none
CC(=O)C1=C(C)NC(SCC(=O)c2ccc([N+](=O)[O-])cc2)=C(C#N)C1c1ccccc1Cl (centres undefined)	mHTT CaM bind 61
COc1ccc(C2(CNCC#N)CCCC2)cc1OC	none
COc1ccccc1NC(=O)CN1CCC2(CC1)N=C(c1ccc(Cl)cc1)C(=O)N2	none
CCNC(=O)C1CCCc2c1[nH]c1ccc(Cl)cc21 (centres undefined)	mHTT CaM bind 99.9!
COCCn1cc2c3c(cccc31)CN(C(=O)c1ccc(F)c(Cl)c1)CC2	none
COc1cc([N+](=O)[O-])ccc1-c1ccc(/C=C/c2cc(C(F)(F)F)[nH]c(=O)n2)o1	none
CC(Oc1ccc(-c2cnc3ccccc3n2)cc1)C(=O)N1CCCCC1 (centres undefined)	none
O=C1OC(c2ccc([N+](=O)[O-])cc2Cl)=N/C1=C\C(Cl)=C\c1ccccc1	none
Cc1ccc(C2Nc3ccc4ncccc4c3C3=C2C(=O)CCC3)cc1 (centres undefined)	none
Cc1cc(C2C(C#N)=C(N)N(c3cccnc3)C3=C2C(=O)CC(c2ccccc2)C3)c(C)s1 (centres undefined)	mHTT CaM bind 58.0
CCOC(=O)c1c(SCc2ccccn2)nc(=O)[nH]c1C	none
O=C1c2ccccc2C(=O)c2c(O)c(O)cc(O)c21	mHTT CaM bind 75
COc1ccc(OC)c(NC(=O)c2c(NCc3cccs3)sc3c2CCC(C)C3)c1 (centres undefined)	mHTT CaM bind 66.0
O=C1CSC(=O)N1CC(O)COc1ccc(OCC(O)CN2C(=O)CSC2=O)cc1 (centres undefined)	Pf apPOL block 70
O=S(=O)(c1ccc(Cl)cc1)c1nc(-c2ccco2)oc1NCCCn1ccnc1	none
CN(C)c1ccc(Nc2cc(N3CCOCC3)c3noc4c3c2C(=O)c2ccccc2-4)cc1	none
O=C(Nc1ccc(Nc2ccccc2)cc1)c1ccc(Br)o1	mHTT CaM bind 61.0
O=C(CSc1ncccn1)Nc1nccs1	none
C=CCn1c(C(=O)NC2CC2)cc2sc(Br)cc21	none
COc1ccc(C2CC(=O)Oc3c(C(C)C)ccc(C)c32)cc1 (centres undefined)	none
O=C(CSc1nnc(-c2ccccc2)c(-c2ccccc2)n1)N1CCCCC1	none
CC1=NN(c2ccccc2)C(=O)/C1=C/c1ccc(Oc2ccc([N+](=O)[O-])cc2[N+](=O)[O-])cc1	mHTT CaM bind 52.0
CCn1c(N2CCC(C(=O)N3CCN(c4ccccn4)CC3)CC2)cc(=O)n(C)c1=O	mHTT CaM bind 53
Cc1nn(-c2ccc(C(=O)NCc3ccc(F)cc3)cc2)c2c1C(=O)CCC2	none
COc1ccc(NC(=O)N2CCc3nc(-c4ccc(F)cc4)ncc3C2)cc1	none
COc1ccccc1N=c1oc2c(C)ncc(CO)c2cc1C(=O)Nc1ccccc1F	none
Cc1ccc(NC(=O)c2cccc3[nH]cc(CN4CCCC4)c23)cc1	none
CCSc1ccccc1C(=O)Nc1cccc2ccc(-n3ccnc3)nc12	mHTT CaM bind 82
CCC1=NN(C(=O)c2ccccc2)C(O)(c2ccc(Br)cc2)C1 (centres undefined)	none
O=C(c1ccc(Cl)s1)N1CCC(Nc2ncnc3c2CCC3)C1 (centres undefined)	none
Cc1ccccc1-n1c(=O)n(CC(C)C)c(=O)c2c1ncn2Cc1cccc(F)c1	none
CCOC(=O)c1sc(NC(=O)c2c(F)cccc2Cl)c(C#N)c1C	none
Cc1cc(C)cc(NC(=O)Cn2[nH]c3c(cnc4ccc(F)cc43)c2=O)c1	none
COc1ccc(-c2coc3cc(OC(=O)c4c(OC)cccc4OC)ccc3c2=O)cc1	none
CC(CCc1ccccc1)NC(=O)CC1CCN(C(=O)C2CCCCC2)CC1 (centres undefined)	mHTT CaM bind 57
Cc1cc(O)cc2c1C(=O)C(=Cc1ccccc1)O2	none
CCN(C)c1nc(-c2ccccc2Cl)c2c(N)n(-c3ccccc3)nc2n1	none
Cc1nnc(C2CCCN(C(=O)c3cc(-c4cccs4)[nH]n3)C2)s1 (centres undefined)	none
Cc1ccc(OCC(=O)Nc2ccc(F)cc2)cc1	none
c1ccc(Cn2cnnc2C2CCCN(Cc3ccccn3)C2)cc1 (centres undefined)	mHTT CaM bind 93.5
CCCc1[nH]nc2c1C1(C(=O)N(CC(=O)O)c3ccccc31)C(C#N)=C(N)O2 (centres undefined)	none
CCN1c2cc(Cl)ccc2C(=O)NC12CCN(C(=O)Nc1ccc(OC)cc1)CC2	none
O=[N+]([O-])c1ccccc1NN=C1CCCC1	mHTT CaM bind 58 (no result: Pf apPOL block)
N#CC1=C(N)OC(c2ccccc2)=C(n2cnc([N+](=O)[O-])c2)C1c1cccnc1 (centres undefined)	none
O=C(Cc1cccs1)N1CCCC1c1cccc(F)c1 (centres undefined)	none
CC(=O)C1=C(C)NC(SCC(=O)c2ccc([N+](=O)[O-])cc2)=C(C#N)C1c1cccc(C)c1 (centres undefined)	mHTT CaM bind 64
CCOc1ccccc1N(CC(=O)Nc1c(C)n(C)n(-c2ccccc2)c1=O)S(C)(=O)=O	none
CCOCCCNC(=O)C1CCN(c2cnn(Cc3ccccc3)c(=O)c2)CC1	none
O=C(Nc1ccc2c(c1)OCO2)C1CCCN(c2cn[nH]c(=O)c2)C1 (centres undefined)	mHTT CaM bind 62.6
Cn1c2c(c(=O)n(C)c1=O)C(c1ccc(Cl)cc1)C1=C(N2)c2ccccc2C1=O (centres undefined)	none
COc1ccc(C(=O)N2CCc3cn(C)c4cccc(c34)C2)cc1F	none
Cc1nc2c(C(=O)NCCc3ccccc3)cnn2c(C)c1Cc1cccc(Cl)c1	mHTT CaM bind 78.0
CC(=O)n1cc(/C=C2\C(=O)NN(c3ccccc3)C2=O)c(-c2ccc(F)cc2)n1	mHTT CaM bind 54
CC1CCc2onc(C(=O)N3CCCCCC3)c2C1 (centres undefined)	none
COc1ccccc1Nc1nc(-c2ccncc2)cs1	none
